# Laboratory results reported in the supplement of paper PMC6555819.
# Tested on: THRa:RXRa (NR concentration 90 nM, RXRa partner concentration 90 nM)
# Experiment: PBM binding z-score (relative to random genomic background probes); higher = stronger binding; sequences stand for … in GC…GCGATTGACAGCGTAGAATGAAGG
# Method in brief: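 Binding z-scores take random background probes as their reference. They come from custom Agilent 4×180K protein-binding microarrays incubated 1 h with ligand-free nuclear receptor dimers, with antibodies against each partner (one per run) detecting binding. Scanned fluorescence was regression-normalized.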
row,Sequence,PBM binding z-score
1,GCGGCTAGGTCAGGTTGGTCAGCTAACGGGTACG,1.85
2,TCTAGCAGGCCAGAGGGTCACTCATGAGGTACGG,1.59
3,ACTTACGGGTCAACGAGGTTATCGCACGCGTATA,4.19
4,CTCGAAAAGTCGGTTGAGGTGAGTATACGGATAA,3.57
5,AGATTGAGGTTATTAAGATCAGGGAATTGCGGTC,2.37
6,CATACAGGGTCAGCTAGGCCAGAGGAGGGACGGC,2.75
7,GCTTGCAGGCCATTTGGGTCACTCAATGACGGGC,2.07
8,TATACAGGGTCAAATGCCAGAGTACGAATGTCGA,3.6
9,TGAATGAGGTTAAGGATCAGGGAACGTGGCGTCG,2.49
10,TAGCCTAGGTCATGCGGGCCAGTGTAGTGTCGGC,2.99
11,CGAGACAGGTGAGAAGGTAACTCAGCCTCGATTA,0.0357
12,CCTAATTGGTCAAGGTCACACACGCTATAGGTAC,4.34
13,CAAACTAGGTCACAGAGGTAAAAGTCCGTGCGTA,3.71
14,CCGAGTAGGTTATGGGGAATTCAGGCAACGGTGA,0.724
15,GCGACTGGGGCATCAGAAGGTTACCATAACTTAA,1.24
16,TCTATTAGTTGAAGGGCAACTGACGAGTCCGTTT,0.242
17,TGAATGAGGTTACAAGATCAGGGAACGTTGCAAA,2.2
18,TCTTGTAGATCAAAGGTTAAGAATGCCGAAGCCT,1.35
19,ATCGAAAGGTCGACGAGGTGAATATACACCGTTT,4.06
20,CATACAGGGTCAGCTAGGCCAGAGTGGGGACGGC,3.12

row,Sequence,PBM binding z-score
1,TCATATAGATAAAGGTGAAAGTCGAACGATATGA,0.819
2,CTAGAAAGGTCGGTTGAGGTGAGTATACGGATAA,4.81
3,TCATATAGGTAAAAGTTGAAAGTCGGTGTGGTAA,0.586
4,TGAATGAGGTTGAAGATCAGGGAACGTGGCGTCG,0.467
5,AAATGTAGGTTACATCCGGGTCATTCAGGCTATG,3.67
6,GCATATAGGTAATCCAAGGTGAAAGTCCGATTGT,4.57
7,CCTTACGGGTCACTGAAAGGTTATAGCATTTGGA,3.44
8,GCGACTGGGGCAAACCAGGTTACCATAAGGTTGG,3.93
9,AGTCAAAGTTCATCTAGGTAACGTCAGATATGCT,3.18
10,TCTTGTAGATCAATAGAGGTTATGAAAGTGCGCT,2.33
11,TCATATAGGTAAAAGCTGAAAGTCGGTGTGGTAA,-0.258
12,GGGACTGGGGCAAAGCAGGTTACCATAAGGTTGG,3.3
13,CTCGAAAGGTCGTGCTCAGGTGAGAATACCAAAC,4.12
14,TCGAGAAGGTTAGTCGGGGCATTCAGCCAACATA,1.79
15,TCTTCTAGATCAAAGGTTAAGAAAGCCGAAGCCT,1.51
16,ATATGTAGGTTAGCTGGGGTCGTTCAGACTAGGC,4.63
17,AGAATGAGGTTACCAAAGATAAGGGAAACGCTTG,2.55
18,CCTCGGAGGACAGAAGCTCAGAGCTGTCCGCTTT,-0.606
19,GATACAGGGACAAGGCCAGAGTACGCGTATTGAT,0.874
20,GTTAGTTGGTCAGTAAAAGGTCACACACCGGTCG,3.68
